# Only some compounds are listed: those with a hit (about 2.3% of all), similar ones and a draw of the others.
# Mcl1 Noxa PPI = Mcl-1/Noxa binding inhibitors, primary screen, biochemical, TR-FRET, 1536-well; AID 1022, 2008; inhibition, % at 21.7 µM; TR-FRET Mcl-1/Noxa peptide binding, 2 h; Induced myeloid leukemia cell differentiation protein Mcl-1 (Homo sapiens), Q07820; 220,000 compounds, 1.5% hits;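 active means compounds that cut the protein-peptide binding signal by more than 50% relative to plate controls in a single-dose test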;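 further: His-tagged Mcl-1 with rhodamine Noxa BH3 peptide and terbium anti-His antibody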
# Mcl-1 Bim block = inhibitors of Bim peptide binding to Mcl-1, primary screen, biochemical, bead-based flow cytometry, multiplex | Induced myeloid leukemia cell differentiation protein Mcl-1 (Homo sapiens), Q07820 | Bim peptide-Mcl-1 binding | inhibition, % at 10 µM | 190,000 compounds, 0.1% hits; in the data active means inhibition above about 40%
# Bcl-xL primary = inhibitors of human Bcl-xL, primary screen, biochemical, fluorescence polarization, HTS. GST-Bcl-xL / FITC-Bim BH3 peptide fluorescence polarization. inhibition, % at 10.9 µM. 320,000 compounds, 0.7% hits. AID 2129, 2009;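 active means inhibition above the mean of all tested compounds plus 3 SD, cutoff set per campaign, cut at about 30% in these data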;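 further: inhibitors lower millipolarization by displacing the labeled peptide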
# MCL1 BIM primary = inhibitors of MCL1 binding to BIM-BH3, primary screen, biochemical, fluorescence polarization. Induced myeloid leukemia cell differentiation protein Mcl-1 (Homo sapiens), Q07820. GST-MCL1 / FITC-Bim-BH3 fluorescence polarization. inhibition, % at 10.9 µM. 320,000 compounds, 0.68% hits. AID 2057, 2009;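 active means inhibition above the mean inhibition of all tested compounds plus 3 SD, set per campaign, cut at about 40% in these data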;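 further: higher means more loss of mP so more displacement of Bim peptide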
# Mcl1-Bid inh = Mcl-1/Bid binding inhibitors, primary screen, biochemical, TR-FRET, 1536-well | Induced myeloid leukemia cell differentiation protein Mcl-1 (Homo sapiens), Q07820 | TR-FRET Mcl-1/Bid-Dy647 peptide binding | inhibition, % at 21.7 µM | 220,000 compounds, 0.97% hits | AID 1021, 2008;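 active means compounds that cut the binding signal by more than half at the single screening dose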;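 further: His-tagged Mcl-1 with europium anti-His antibody binding Bid BH3 peptide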
# GLD-1 RNA inh = GLD-1/TGE RNA complex disruptors, primary screen, biochemical, fluorescence polarization; Female germline-specific tumor suppressor gld-1 (Caenorhabditis elegans), Q17339; purified GLD-1 + fluorescein TGE RNA; inhibition, % at 5.96 µM; 320,000 compounds, 0.44% hits; AID 2280, 2010;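 active means percent inhibition above a per-plate cutoff, the plate mean of test compounds plus 3 SD, cut at about 30% in these data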
# Target sequence (Q17339 whole entry, looked up): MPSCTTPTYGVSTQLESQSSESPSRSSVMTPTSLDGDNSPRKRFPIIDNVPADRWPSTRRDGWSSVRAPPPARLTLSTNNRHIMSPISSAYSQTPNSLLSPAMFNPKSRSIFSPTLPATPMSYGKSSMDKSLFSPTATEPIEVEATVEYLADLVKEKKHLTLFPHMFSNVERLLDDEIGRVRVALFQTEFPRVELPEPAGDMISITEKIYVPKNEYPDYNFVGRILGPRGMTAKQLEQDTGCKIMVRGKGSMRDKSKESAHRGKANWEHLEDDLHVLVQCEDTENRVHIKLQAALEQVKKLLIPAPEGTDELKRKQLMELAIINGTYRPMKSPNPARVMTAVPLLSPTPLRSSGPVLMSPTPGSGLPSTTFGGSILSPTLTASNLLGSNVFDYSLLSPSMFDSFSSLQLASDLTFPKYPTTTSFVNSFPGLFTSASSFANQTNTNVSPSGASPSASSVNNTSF
# Hits are given with their value; – = inactive; · = not tested or not shown.
SMILES,Mcl1 Noxa PPI,Mcl-1 Bim block,Bcl-xL primary,MCL1 BIM primary,Mcl1-Bid inh,GLD-1 RNA inh
Cc1ccc(NC(=O)C(=O)NCc2ccc(/C=C(/C#N)C(=O)NCc3cccnc3)o2)cc1C,–,–,–,–,95,–
CC1CCCN(CC(O)COC(c2ccccc2)c2ccccc2)C1 (stereo not drawn),–,–,–,–,–,–
Cc1cccn2c(=O)nc(SCC(=O)NCc3ccc4c(c3)OCO4)nc12,·,·,–,–,·,–
Cc1cnc(CNC(=O)CC2C(=O)NCCN2Cc2ccccc2C(F)(F)F)cn1 (stereo not drawn),·,·,35,–,·,–
COc1ccc(CN2C(=O)c3cccnc3C2Nc2ccc(OC)c(Cl)c2)cc1 (stereo not drawn),–,–,–,–,70,–
O=C(C1=C[C@@H](c2ccc3c(c2)OCO3)C[C@@H](OCCCCO)O1)N1CCN(Cc2ccc3c(c2)OCO3)CC1,–,–,–,–,–,–
O=C(c1cccc(C(=O)N2CCN(c3ccccc3F)CC2)c1)N1CCN(c2ccccc2F)CC1,–,–,–,–,–,–
CCOc1ccc(-n2c(SCC(=O)Nc3ccc(Br)cc3)nc3n[nH]c(C)c3c2=N)cc1,51,–,–,–,58,–
C=C(C)C(=O)Nc1cccc(C2=NOC3(C2)C[C@H](C(N)=O)N(C(=O)/C=C/C)C3)c1 (stereo partly drawn),76.1,·,–,–,–,–
Cc1cc2c(C)c(C)c(=O)[nH]c2cc1N,55.3,–,–,–,–,–
O=C(O)CSc1c2c(nc3cc(C(=O)N4CCOCC4)ccc13)CCCC2,–,–,37,–,–,–
COc1ccc(CCNc2ncnc3c2[nH]c2cc(OC)c(OC)cc23)cc1OC,66,·,–,–,–,–
CC(NCC1COc2ccccc2O1)C1COc2ccccc2O1 (stereo not drawn),·,·,–,–,·,–
CCN(CC)CCNC(=S)NC(=O)c1cn(-c2ccccc2)nc1-c1ccc(OC)cc1,–,–,–,–,–,–
CCOC(=O)CC1COCCN1Cc1cn[nH]c1-c1cc(OC)c(OC)c(OC)c1 (stereo not drawn),–,·,–,–,–,–
CSCC(C)N1CCC(n2nccc2NC(=O)c2ccccc2C)CC1 (stereo not drawn),·,·,38,–,·,–
COc1ccc2c(c1)SCCC2=O,–,–,–,–,–,–
O=C1Nc2ccccc2/C1=N\N=C\c1ccc(O)c(O)c1,65,·,–,–,–,–
O=C(N/N=C/c1cccnc1)c1cc2ccccc2o1,–,–,–,–,–,–
C=CCOc1ccc(Br)cc1/C=C1/SC(=Nc2ccc(C(=O)O)cc2)NC1=O,55,–,·,·,–,·
Cc1nn(-c2ccccc2)c(C)c1/C=N/NC(=O)CSc1nc2ccccc2c(=O)n1-c1ccc(Br)cc1,–,–,–,–,–,–
COC(=O)c1cc(NS(=O)(=O)c2ccc(NC(C)=O)cc2)ccc1Cl,–,·,–,–,–,–
COc1ccc(C(=O)O/N=C(/c2cccs2)C(C)(C)C)cc1,–,·,–,–,–,138
O=C(CC1C(=O)NCCN1C(=O)Nc1ccc(F)cc1)Nc1ccc(F)cc1 (stereo not drawn),–,·,–,–,–,–
COC(=O)c1ccc(CSCc2ccc(C#N)cc2)cc1,·,·,–,–,·,–
SMILES,Mcl1 Noxa PPI,Mcl-1 Bim block,Bcl-xL primary,MCL1 BIM primary,Mcl1-Bid inh,GLD-1 RNA inh
CC(/C=C/c1ccco1)=N/NC(=O)Cc1cccs1,87,–,–,–,–,–
Fc1cc2nc(-c3ccncc3)[nH]c2cc1F,–,–,–,–,71.2,–
COc1cc(C=Nc2cccc(C)c2)c(O)c([N+](=O)[O-])c1,–,53,–,–,–,–
COc1ccc(NC(=O)CN2C(=O)NC(c3ccccc3)(c3ccccc3)C2=O)cc1OC,·,·,–,–,·,–
O=C(O)CCc1ccc(-c2ccc(Cl)cc2)o1,–,–,–,–,94.7,–
CC(C)(C)NC(=O)COC(=O)c1ccc(Cl)c(S(N)(=O)=O)c1,–,–,–,–,–,–
C1CCC(n2nnnc2CN2CCCC2)CC1,–,–,–,–,–,–
